Source: PubChem BioAssay (Tox21)
Inconclusive results are not listed. The source made the active and inactive calls. Unless noted, calls follow the shape of the dose curve; as a rule, active = well fitted curve in the direction sought with a large enough effect in the repeat runs; inconclusive = weak or mixed curves; inactive = no such curve, though single readings can be large; an effect the other way counts as inactive or inconclusive.

What was measured:
[1] = qHTS assay to identify small molecule agonists of the sonic hedgehog signaling (Shh) pathway (AID 1259368; calls by dose curve;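 also: NIH/3T3-derived 3T3Gli1-Luc cells carrying a stable Gli1-driven firefly luciferase reporter; series mostly up to about 92 µM; nearly all actives have a fitted effect of over 15% in size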)
In short: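 Stable NIH/3T3 Gli1-Luc reporter clone; 24 hr cpd exposure after a 4 hr settling period; luminescence endpoint.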

[2] = qHTS assay to identify small molecule agonists of the androgen receptor (AR) signaling pathway in the presence of an antagonist - cell viability counter screen (AID 1259379);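 also: MDA-kb2 human breast cancer cells carrying an MMTV luciferase reporter; series mostly up to about 92 µM; nearly all actives have a fitted effect of over 25% in size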
In short: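 Counter screen for cell viability run in parallel with the AR agonist-mode luciferase assay. MDA-kb2 cells were co-treated with nilutamide (3.0uM final) and compounds, then incubated 16 hr at 37C, and CellTiter-Fluor fluorescence was measured.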

[3] = qHTS assay to identify small molecule agonists of the estrogen receptor beta (ER-beta) signaling pathway - cell viability counter screen (AID 1259380); also: nearly all actives have a fitted effect of over 30% in size
In short: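 In this qHTS counter screen, HEK293T cells carrying an ER-beta/UAS beta-lactamase reporter, grown in 2% charcoal-stripped FBS, received compound for 16 hr; ATP-based CellTiter-Glo luminescence was then read after 30 min at room temperature.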

[4] = qHTS assay to identify small molecule antagonists of the estrogen receptor beta (ER-beta) signaling pathway - cell viability counter screen (AID 1259382);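 also: HEK293T cells carrying ER-beta-UAS-bla reporter stimulated with estradiol; series mostly up to about 92 µM; nearly all actives have a fitted effect of over 55% in size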
In short: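 HEK293T ER-beta-UAS-bla, 2% charcoal-stripped FBS; compounds + 1nM E2 16 hr 37C; CellTiter-Glo luminescence, 30 min RT.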

[5] = qHTS assay to identify small molecule agonists or antagonists of the thyroid stimulating hormone receptor (TSHR) signaling pathway - wild type cell line counter screen (AID 1259384; calls by dose curve)
In short: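 Wild-type HEK293 cells were plated 18 h at 37 C/5% CO2, pin-dosed with compound plus Ro20-1724 medium, held 30 min at room temperature, then given cAMP-d2 and anti-cAMP-cryptate; fluorescence was read after 1 h. Fifteen concentrations, triplicate.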

[6] = molecular target: Thyrotropin receptor (Homo sapiens) (UniProt P16473); test: qHTS assay to identify small molecule antagonists of the thyroid stimulating hormone receptor (TSHR) signaling pathway (AID 1259385; calls by dose curve; also: nearly all actives have a fitted effect of over 20% in size)
Chain of Thyrotropin receptor (Homo sapiens) (P16473 whole entry, looked up): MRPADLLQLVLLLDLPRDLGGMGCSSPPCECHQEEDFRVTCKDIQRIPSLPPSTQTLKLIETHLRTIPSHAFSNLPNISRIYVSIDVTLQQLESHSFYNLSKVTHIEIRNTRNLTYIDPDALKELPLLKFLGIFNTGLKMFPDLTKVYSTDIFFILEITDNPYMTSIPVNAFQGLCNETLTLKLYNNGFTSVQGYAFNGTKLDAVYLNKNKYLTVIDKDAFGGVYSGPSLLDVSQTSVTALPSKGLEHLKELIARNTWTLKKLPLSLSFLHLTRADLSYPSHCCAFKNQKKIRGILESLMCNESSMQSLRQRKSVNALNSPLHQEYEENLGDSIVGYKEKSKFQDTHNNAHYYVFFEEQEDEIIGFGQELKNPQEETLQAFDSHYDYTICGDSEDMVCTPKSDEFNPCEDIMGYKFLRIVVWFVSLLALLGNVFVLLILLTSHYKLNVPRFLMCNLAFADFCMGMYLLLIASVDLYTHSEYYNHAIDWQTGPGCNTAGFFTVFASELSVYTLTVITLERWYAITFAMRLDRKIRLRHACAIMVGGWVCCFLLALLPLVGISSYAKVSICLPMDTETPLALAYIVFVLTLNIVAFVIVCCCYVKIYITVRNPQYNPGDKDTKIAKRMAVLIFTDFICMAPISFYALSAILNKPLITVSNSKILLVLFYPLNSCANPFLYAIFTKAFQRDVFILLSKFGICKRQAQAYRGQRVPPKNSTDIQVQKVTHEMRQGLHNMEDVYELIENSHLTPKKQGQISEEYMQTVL
In short: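 TSHR-HEK293 cells were plated and held 18 h at 37C/5% CO2, then given compound plus Ro20-1724 and stimulated with TSH at 1.5 ng/mL final. After 30 min at room temperature, cAMP was detected with cAMP-d2/anti-cAMP-cryptate (1 h) by fluorescence.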

[7] = qHTS assay to identify small molecule agonists of the estrogen receptor alpha (ER-alpha) signaling pathway in the presence of an antagonist - cell viability counter screen (AID 1259386);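 also: series mostly up to about 92 µM; cells exposed to compounds for 22 h at 37 °C before the viability read; nearly all actives have a fitted effect of over 30% in size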
In short: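 Steps: 5-day stripped-FBS culture; seed and incubate 24hr; add ICI-182,780 (10.0nM final); pin 15-point compound titration; incubate 22hr at 37C; add CellTiter-Fluor at 21hr; read fluorescence.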

[8] = molecular target: Progesterone receptor (Homo sapiens) (UniProt P06401); test: qHTS assay to identify small molecule agonists of the progesterone receptor (PR) signaling pathway (AID 1346784; calls by dose curve; also: nearly all actives have a fitted effect of over 30% in size; also: potency is read from the fitted curve at half-maximal effect)
Chain of Progesterone receptor (Homo sapiens) (P06401 whole entry, looked up): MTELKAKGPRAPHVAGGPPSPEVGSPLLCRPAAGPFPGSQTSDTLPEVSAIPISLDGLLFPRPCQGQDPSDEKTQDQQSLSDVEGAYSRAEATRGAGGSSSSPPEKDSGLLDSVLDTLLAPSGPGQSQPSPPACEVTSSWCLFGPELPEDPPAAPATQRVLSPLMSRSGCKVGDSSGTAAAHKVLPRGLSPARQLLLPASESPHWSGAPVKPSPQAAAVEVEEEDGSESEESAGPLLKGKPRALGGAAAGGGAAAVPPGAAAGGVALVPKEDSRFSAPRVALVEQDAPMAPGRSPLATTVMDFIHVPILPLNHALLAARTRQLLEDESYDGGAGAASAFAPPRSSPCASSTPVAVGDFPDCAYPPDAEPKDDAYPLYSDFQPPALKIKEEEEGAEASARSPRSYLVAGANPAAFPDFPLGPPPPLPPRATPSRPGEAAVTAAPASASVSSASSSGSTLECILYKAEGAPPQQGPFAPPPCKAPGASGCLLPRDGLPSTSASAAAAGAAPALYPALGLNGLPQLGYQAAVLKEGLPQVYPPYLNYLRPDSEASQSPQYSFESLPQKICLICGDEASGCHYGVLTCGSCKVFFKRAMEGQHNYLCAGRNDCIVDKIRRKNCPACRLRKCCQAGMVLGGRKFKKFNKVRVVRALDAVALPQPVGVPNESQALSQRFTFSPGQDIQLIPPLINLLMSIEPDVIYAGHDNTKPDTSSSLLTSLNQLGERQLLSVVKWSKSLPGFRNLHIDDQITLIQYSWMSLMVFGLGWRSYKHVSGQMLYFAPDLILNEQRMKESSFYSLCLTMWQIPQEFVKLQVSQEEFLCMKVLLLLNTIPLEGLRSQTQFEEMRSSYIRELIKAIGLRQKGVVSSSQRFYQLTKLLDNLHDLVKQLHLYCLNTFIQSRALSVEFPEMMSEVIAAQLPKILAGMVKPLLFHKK
In short: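 Seed PR-UAS-bla HEK 293T cells (2% charcoal-stripped FBS), incubate 6 hr at 37C; add compounds in DMSO, 16 hr at 37C; add LiveBLAzer B/G substrate, 2 hr RT; read fluorescence intensity.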

[9] = qHTS assay to identify small molecule antagonists of the progesterone receptor (PR) signaling pathway - cell viability counter screen (AID 1346798); also: series mostly up to about 92 µM; nearly all actives have a fitted effect of over 50% in size
In short: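 Measures cytotoxicity in parallel with the PR antagonist reporter read: HEK293T PR-UAS-bla cells get compound and R5020 for 16 hr, and remaining viable cells are quantified by CellTiter-Glo luminescence.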

[10] = qHTS assay to identify small molecule agonists of the progesterone receptor (PR) signaling pathway - cell viability counter screen (AID 1346799; calls by dose curve; also: nearly all actives have a fitted effect of over 45% in size)
In short: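 Using the same plates as the PR reporter screen, HEK293T PR-UAS-bla cells received compounds for 16 hr at 37C and were then lysed with CellTiter-Glo; luminescence was read 30 min later at room temperature.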

[11] = qHTS assay to identify small molecule antagonists of the TGF-beta/Smad signaling pathway - cell viability counter screen (AID 1346824); also: nearly all actives have a fitted effect of over 50% in size
In short: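 SBE-bla HEK 293T cells were plated overnight at 37 C, then given compounds in DMSO plus TGF-beta1 (added as 0.25 ng/mL solution) for 5 hr. After the bla read, CellTiter-Glo was added to the same wells and luminescence read after 30 min at room temperature.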

[12] = qHTS assay to identify small molecule agonists of the TGF-beta/Smad signaling pathway - cell viability counter screen (AID 1346829); also: top concentration of the series differs between compounds; nearly all actives have a fitted effect of over 45% in size
In short: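 Here the cytotoxicity of library compounds is measured in SBE-bla HEK 293T cells treated for 5 hr, using CellTiter-Glo added to wells already read for the beta-lactamase reporter.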

[13] = qHTS assay to identify small molecule agonists of the TGF-beta/Smad signaling pathway (AID 1346859; active = well fitted activation curve with a large enough effect in the signal ratio in the repeat runs, not every such curve was filed as active; the % refers to the signal ratio; also: series mostly up to about 77 µM)
In short: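 Beta-lactamase reporter activity downstream of Smad binding elements was measured in stably transfected HEK 293T cells; compounds were incubated for 5 hr, substrate for 2 hr at room temperature.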

[14] = molecular target: Estrogen receptor beta (Homo sapiens) (UniProt Q92731); test: qHTS assay to identify small molecule agonists of the estrogen receptor beta (ER-beta) signaling pathway (AID 1259377; active = well fitted activation curve with a large enough effect in the signal ratio in the repeat runs, not every such curve was filed as active; the % refers to the signal ratio)
Chain of Estrogen receptor beta (Homo sapiens) (Q92731 whole entry, looked up): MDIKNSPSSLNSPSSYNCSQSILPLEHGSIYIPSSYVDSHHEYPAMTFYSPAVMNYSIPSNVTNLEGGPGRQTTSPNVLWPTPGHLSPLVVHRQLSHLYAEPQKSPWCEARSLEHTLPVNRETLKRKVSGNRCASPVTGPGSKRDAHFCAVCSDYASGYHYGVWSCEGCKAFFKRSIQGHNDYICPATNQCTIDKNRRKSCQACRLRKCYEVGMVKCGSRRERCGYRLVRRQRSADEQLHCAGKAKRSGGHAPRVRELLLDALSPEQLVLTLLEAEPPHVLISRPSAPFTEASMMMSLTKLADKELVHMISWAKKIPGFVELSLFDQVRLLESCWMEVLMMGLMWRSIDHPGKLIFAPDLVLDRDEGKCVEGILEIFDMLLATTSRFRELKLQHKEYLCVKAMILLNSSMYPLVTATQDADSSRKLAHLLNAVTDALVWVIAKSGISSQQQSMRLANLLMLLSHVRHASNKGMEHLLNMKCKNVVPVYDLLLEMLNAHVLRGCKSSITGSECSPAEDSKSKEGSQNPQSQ
In short: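 Screening used GripTite ER-beta-UAS-bla cells held in 2% charcoal-stripped FBS medium. After overnight (16 hr) compound incubation at 37C, beta-lactamase activity was detected with a FRET substrate by fluorescence.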

[15] = molecular target: Androgen receptor (Homo sapiens) (UniProt P10275); test: qHTS assay to identify small molecule agonists of the androgen receptor (AR) signaling pathway in the presence of an antagonist (AID 1259381; calls by dose curve; also: potency is read from the fitted curve at half-maximal effect; nearly all actives have a fitted effect of over 15% in size)
Chain of Androgen receptor (Homo sapiens) (P10275 whole entry, looked up): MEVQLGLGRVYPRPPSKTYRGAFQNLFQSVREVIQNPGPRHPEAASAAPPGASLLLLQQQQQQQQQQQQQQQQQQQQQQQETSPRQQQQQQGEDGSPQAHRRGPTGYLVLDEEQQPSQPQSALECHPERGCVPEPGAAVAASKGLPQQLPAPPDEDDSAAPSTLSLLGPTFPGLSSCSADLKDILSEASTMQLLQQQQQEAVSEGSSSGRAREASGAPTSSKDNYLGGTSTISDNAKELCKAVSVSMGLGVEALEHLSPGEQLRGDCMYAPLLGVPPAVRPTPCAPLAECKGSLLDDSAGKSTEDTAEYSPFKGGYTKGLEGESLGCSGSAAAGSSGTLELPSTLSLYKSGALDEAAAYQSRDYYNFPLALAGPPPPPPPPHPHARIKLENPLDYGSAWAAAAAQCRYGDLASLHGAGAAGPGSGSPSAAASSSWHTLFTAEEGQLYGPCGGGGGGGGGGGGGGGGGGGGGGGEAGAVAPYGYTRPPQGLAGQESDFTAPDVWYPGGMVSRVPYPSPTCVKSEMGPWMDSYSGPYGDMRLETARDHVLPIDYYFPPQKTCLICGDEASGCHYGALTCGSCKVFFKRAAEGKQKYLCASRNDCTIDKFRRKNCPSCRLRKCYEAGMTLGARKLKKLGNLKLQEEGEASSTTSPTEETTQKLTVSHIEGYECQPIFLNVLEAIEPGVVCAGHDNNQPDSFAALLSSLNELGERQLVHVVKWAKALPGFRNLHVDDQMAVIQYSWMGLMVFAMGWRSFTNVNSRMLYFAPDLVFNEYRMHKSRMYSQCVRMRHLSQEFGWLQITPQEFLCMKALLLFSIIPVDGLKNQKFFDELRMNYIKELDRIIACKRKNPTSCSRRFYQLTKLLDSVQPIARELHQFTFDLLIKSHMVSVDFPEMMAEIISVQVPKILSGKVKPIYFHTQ
In short: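 AR antagonist background: nilutamide 3.0uM final. Cell line: MDA-kb2, MMTV-driven luciferase, responsive to both AR and GR. Exposure 16hr, 37C, no CO2; ONE-Glo luminescence.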

[16] = molecular target: Thyrotropin-releasing hormone receptor (Homo sapiens) (UniProt P34981); test: qHTS assay to identify small molecule antagonists of the thyrotropin-releasing hormone receptor (TRHR) signaling pathway (AID 1346877; active = well fitted inhibition curve with a large enough effect in the repeat runs, not every such curve was filed as active; also: series mostly up to about 51 µM)
Chain of Thyrotropin-releasing hormone receptor (Homo sapiens) (P34981 whole entry, looked up): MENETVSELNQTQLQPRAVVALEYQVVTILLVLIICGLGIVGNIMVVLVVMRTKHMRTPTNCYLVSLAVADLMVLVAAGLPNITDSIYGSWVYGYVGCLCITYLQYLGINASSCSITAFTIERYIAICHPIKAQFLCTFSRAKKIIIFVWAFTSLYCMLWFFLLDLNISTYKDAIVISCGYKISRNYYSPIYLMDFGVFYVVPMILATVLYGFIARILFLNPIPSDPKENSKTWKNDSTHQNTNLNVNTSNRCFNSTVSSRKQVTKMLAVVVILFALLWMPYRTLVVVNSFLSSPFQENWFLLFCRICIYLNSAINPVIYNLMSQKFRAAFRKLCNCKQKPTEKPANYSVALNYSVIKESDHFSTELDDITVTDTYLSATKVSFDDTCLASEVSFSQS
In short: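 Human TRHR in HEK293 cells; inhibition of the intracellular calcium rise triggered by 1 nM TRH was followed by fluorescence over 3 min. Compounds were run at 15 concentrations, three replicates each.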

[17] = molecular target: Estrogen receptor (Homo sapiens) (UniProt P03372); test: qHTS assay to identify small molecule agonists of the estrogen receptor alpha (ER-alpha) signaling pathway in the presence of an antagonist (AID 1259383; calls by dose curve; also: top concentration of the series differs between compounds; nearly all actives have a fitted effect of over 15% in size)
Chain of Estrogen receptor (Homo sapiens) (P03372 whole entry, looked up): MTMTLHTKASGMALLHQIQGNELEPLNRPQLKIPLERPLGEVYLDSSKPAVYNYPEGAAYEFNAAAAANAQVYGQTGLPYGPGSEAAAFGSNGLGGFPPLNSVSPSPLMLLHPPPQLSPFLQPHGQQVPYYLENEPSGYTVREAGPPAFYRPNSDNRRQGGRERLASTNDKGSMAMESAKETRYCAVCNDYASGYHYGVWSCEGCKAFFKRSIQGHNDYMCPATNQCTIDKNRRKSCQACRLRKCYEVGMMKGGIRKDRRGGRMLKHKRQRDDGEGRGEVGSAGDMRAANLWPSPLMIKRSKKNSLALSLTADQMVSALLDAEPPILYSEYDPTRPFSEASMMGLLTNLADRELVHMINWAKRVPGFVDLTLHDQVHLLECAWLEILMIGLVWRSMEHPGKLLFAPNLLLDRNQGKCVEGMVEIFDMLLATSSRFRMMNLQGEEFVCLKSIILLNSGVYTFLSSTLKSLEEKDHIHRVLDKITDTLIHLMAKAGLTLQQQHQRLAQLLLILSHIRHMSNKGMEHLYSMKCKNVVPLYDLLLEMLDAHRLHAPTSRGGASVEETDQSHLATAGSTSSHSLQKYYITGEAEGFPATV
In short: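 ER-alpha agonism measured under antagonist challenge: 10.0nM ICI-182,780 (final) plus compound, 15 concentrations, 22hr, VM7Luc4E2 ERE-luciferase cells. Read by luminescence.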

[18] = molecular target: Progesterone receptor (Homo sapiens) (UniProt P06401); test: qHTS assay to identify small molecule antagonists of the progesterone receptor (PR) signaling pathway (AID 1346795; active = well fitted inhibition curve with a large enough effect in the signal ratio in the repeat runs, not every such curve was filed as active; the % refers to the signal ratio)
In short: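 Screening used a GripTite HEK293T line with PR-responsive UAS-beta-lactamase. Cells were challenged with compound in the presence of 1 nM R5020 final for 16 hr at 37C; B/G FRET substrate, 2 hr room temperature, fluorescence.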

Measured: Potency

NC(=O)c1ccc([N+](=O)[O-])cc1
not listed: [14] | [15] | [16] | [17] | [18]
inactive: all other assays above

CN1CCN(c2cc3c(cc2F)c(=O)c(C(=O)O)cn3-c2ccc(F)cc2)CC1
active: [15] 26.6 µM | [8] 29.8 µM
not listed: [2] | [5] | [6] | [13] | [17] | [18]
inactive: all other assays above

O=C(O)COc1nn(Cc2ccccc2)c2ccccc12
active: [15] 33.5 µM
not listed: [7] | [10] | [12] | [13] | [18]
inactive: all other assays above

Cc1ccc(=O)n(-c2ccccc2)c1
not listed: [7] | [12] | [15]
inactive: all other assays above
